Assay outcomes as filed in PubChem BioAssay.
An excerpt weighted towards active compounds, which were near 8.7% of everything screened.
BAZ2B block: qHTS Assay for Inhibitors of BAZ2B; AID 504333, 2011; Bromodomain adjacent to zinc finger domain protein 2B (Homo sapiens), Q9UIF8; AlphaScreen BAZ2B-H3K14Ac peptide displacement; 360,000 compounds, 4.4% hits; Potency, µM (series often up to 114 µM), inactives show top-dose activity change, negative = inhibition, hits mostly inhibitors; further: on the % scale 0 is the no-effect control and ±100 the full control effect; nearly all actives have a fitted effect of over 60% in size
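AlphaScreen displacement of biotin-H3(5-23)K14Ac peptide (50 nM final) from BAZ2B (50 nM final) in PBS pH 7.4, 0.01% Tween-20; complex preformed 30 min RT, then compounds (top 110 uM) 30 min RT, beads 20 min dark.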
HP1b binding inh: HTS for Inhibitors of HP1-beta Chromodomain Interactions with Methylated Histone Tails; Chromobox protein homolog 1 (Homo sapiens), P83916; AlphaScreen HP1-beta / biotin-H3K9me3 peptide binding; Potency, µM (highest dose often 114 µM), for the others: top-dose activity change, negative = inhibition, most hits filed as inhibitors; 390,000 compounds, 0.56% hits; AID 540317, 2011; further: nearly all actives have a fitted effect of over 70% in size
Target sequence (P83916 whole entry, looked up): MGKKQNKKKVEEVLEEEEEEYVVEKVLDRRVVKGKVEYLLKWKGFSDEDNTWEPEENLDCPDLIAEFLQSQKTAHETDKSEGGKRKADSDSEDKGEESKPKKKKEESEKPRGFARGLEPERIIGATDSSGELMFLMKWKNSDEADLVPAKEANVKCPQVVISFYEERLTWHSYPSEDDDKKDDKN
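HP1-beta protein (50 nM final) preincubated 30 min at room temperature with biotinylated H3(1-18)K9me3 peptide (50 nM) in PBS pH 7.4, 0.01% Tween-20, then compound added for 30 min. AlphaScreen streptavidin donor/nickel chelate acceptor beads (10 ug/mL final), 30 min dark, luminescence read.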
ALOX12 inh: Primary qHTS assay for inhibitors of human arachidonate 12S-lipoxygenase (ALOX12): Round 2. Polyunsaturated fatty acid lipoxygenase ALOX12 (Homo sapiens), P18054. purified 12hLO, xylenol orange hydroperoxide absorbance. Potency, µM (titrated, usually from 108 µM), without a hit: at the top dose activity change, negative = inhibition, most hits filed as inhibitors. 580,000 compounds, 1.1% hits. AID 1671190, 2021; further: on the % scale 0 is the no-effect control and ±100 the full control effect
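Hydroperoxide product was detected by ferrous iron/xylenol orange as the 573 to 405 nm absorbance ratio. Arachidonic acid at 40 uM (final) was turned over for 30 min at room temperature by 150 nM human 12hLO, pH 7.0 Hepes buffer, after 15 min compound preincubation.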
Sfp inh: qHTS Assay for Inhibitors of Bacillus subtilis Sfp phosphopantetheinyl transferase (PPTase); Biochemical Sfp PPTase activity, qHTS; Potency, µM, for the others: largest response in the series, negative = inhibition, usual class: inhibitors; 310,000 compounds, 3.5% hits; 4'-phosphopantetheinyl transferase ffp (Bacillus subtilis), Q9F4F7;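 further: the enzyme is Sfp with the accession as filed and its product quenches rhodamine fluorescence; 0% = enzyme reaction without inhibitor and -100% = no enzyme wells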
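With Hepes-Na pH 7.6 buffer containing 10 mM MgCl2, Sfp (15 nM) modified BHQ-2-YbbR (12.5 uM) using rhodamine-CoA (5 uM). Two reads 30 minutes apart at 525/598 nm yielded each well's rate.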
JMJD2A Tudor inh: qHTS Assay for Inhibitors of JMJD2A-Tudor Domain. Lysine-specific demethylase 4A (Homo sapiens), O75164. AlphaScreen JMJD2A-Tudor / H3K4me3 peptide binding. Potency, µM (series often up to 114 µM), for the others: at the highest dose activity change, negative = inhibition, hits mostly inhibitors. 390,000 compounds, 4.4% hits; further: on the % scale 0 is the no-effect control and ±100 the full control effect; nearly all actives have a fitted effect of over 50% in size
G9a inh: qHTS Assay for Inhibitors of Histone Lysine Methyltransferase G9a. AID 504332, 2011. 350,000 compounds, 8.8% hits. Histone-lysine N-methyltransferase EHMT2 (Homo sapiens), Q96KQ7. G9a H3K9 monomethylation, AlphaScreen, 2 h. Potency, µM (highest dose often 102 µM), for the others: at the highest dose activity, negative = inhibition, most hits filed as inhibitors; further: on the % scale 0 is the no-effect control and ±100 the full control effect; nearly all actives have a fitted effect of over 75% in size
Target sequence (Q96KQ7 913-1193 limits assumed): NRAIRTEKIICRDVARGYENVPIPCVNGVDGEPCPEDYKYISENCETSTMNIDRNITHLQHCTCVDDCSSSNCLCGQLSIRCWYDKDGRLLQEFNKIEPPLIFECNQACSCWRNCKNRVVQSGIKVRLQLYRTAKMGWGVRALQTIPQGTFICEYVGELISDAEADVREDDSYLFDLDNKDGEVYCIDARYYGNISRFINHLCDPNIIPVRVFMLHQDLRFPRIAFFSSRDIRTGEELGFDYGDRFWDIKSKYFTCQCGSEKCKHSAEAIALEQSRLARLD
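Quantitative HTS format: methyltransferase activity on a biotin-tagged H3K9 peptide is measured by AlphaScreen, using a rabbit anti-monomethyl-H3K9 antibody with streptavidin donor and anti-IgG acceptor beads. Final levels are 20 nM enzyme, 500 nM peptide, 20 uM SAM; 2 h RT.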
The depositor's hits bear a star; [ ] = another dose, or the depositor's remark. The call rests on the fitted dose curve; in most records, active means well fitted curve in the direction sought with a large enough effect; inconclusive means small, poorly fitted or top-dose-only effect, or another doubt; inactive means no such curve, though single readings can be large; an effect the other way counts as inactive or inconclusive. Potency means the concentration at half of the fitted maximal effect.

Screening Cc1cc(C)n2nc(C(=O)N/N=C/c3ccc(Cl)cc3)nc2n1 returned BAZ2B block 4.3%, HP1b binding inh 36.1%, ALOX12 inh -10.1%, Sfp inh 20.9%, JMJD2A Tudor inh -16.2% and G9a inh -1.9%.
For COc1cc(C2C(C(C)=O)=C(O)C(=O)N2CCc2c[nH]c3ccccc23)ccc1O (stereo not drawn) the results were BAZ2B block inconclusive, HP1b binding inh -7.6%, ALOX12 inh -5.5%, Sfp inh -5.3%, JMJD2A Tudor inh 100µM* and G9a inh 50.1µM*.
CCOC(=O)C1=C(C)OC(N)=C(C#N)C1c1cc2cc(C)ccc2nc1N1CCCCC1 (stereo not drawn) was read as BAZ2B block -11.8%, HP1b binding inh 53.4%, ALOX12 inh inconclusive, Sfp inh -2.9%, JMJD2A Tudor inh -2.9% and G9a inh 10µM*.
OCCN1CCOCCN(CCO)CCOCC1 was read as BAZ2B block -0.6%, HP1b binding inh 0.3%, ALOX12 inh -2.4%, Sfp inh 10.9%, JMJD2A Tudor inh 22.4µM* and G9a inh inconclusive.
Screening CCc1noc([C@@H]2CC(F)(F)CN2C(=O)c2ncccn2)n1 returned ALOX12 inh 7.1%.
`O=C(NCCOCCO)C(=O)Nc1c2c(nn1-c1ccc(F)cc1)CSC2` gave BAZ2B block -2.7%, HP1b binding inh -6.6%, ALOX12 inh -0.4%, JMJD2A Tudor inh -1.6% and G9a inh 12.6µM*.
CCN(CC)CCC(c1ccc(N(C)C)cc1)c1c(OC)cc(OC)c2c1OC(=O)CC2c1ccc(N(C)C)cc1 (stereo not drawn) was read as HP1b binding inh 14.1µM*, Sfp inh 8.7% and JMJD2A Tudor inh 12.6µM*.
For Cc1ccc(Nc2nc(N3CCOCC3)nc(N3CCOCC3)n2)cc1 the results were BAZ2B block 2.3%, HP1b binding inh 20.3%, ALOX12 inh 4.1%, Sfp inh 4.5% and JMJD2A Tudor inh -14.1%.
`CCCOc1ccc(C2C(C(=O)c3ccco3)=C(O)C(=O)N2CCCn2ccnc2)cc1OC` (stereo not drawn) gave ALOX12 inh -7.7%.
Screening CCc1cc2c(=O)n(Cc3ccco3)c(SCC(=O)NC3CCS(=O)(=O)C3)nc2s1 (stereo not drawn) returned BAZ2B block -20.5%, HP1b binding inh 10.8%, ALOX12 inh inconclusive, Sfp inh 31.6µM*, JMJD2A Tudor inh -28.3% and G9a inh 50.1µM*.
`COc1cc(C)ccc1OCC(=O)OCC(=O)c1cc(C)n(CC2CCCO2)c1C` (stereo not drawn) gave BAZ2B block -32.5%, HP1b binding inh -4.4%, ALOX12 inh 425.7%, JMJD2A Tudor inh -8.2% and G9a inh 24.5%[12.7 µM].
O=c1c2ccccc2sn1-c1ccc(S(=O)(=O)N2CCOCC2)cc1 was read as HP1b binding inh inconclusive and JMJD2A Tudor inh 50.1µM*.
`CN1CCCC2(CCN(C(=O)c3sccc3S(N)(=O)=O)C2)C1=O` (stereo not drawn) gave ALOX12 inh 4.1%.
Screening COc1ccc(CNc2nc(-c3ccc(N(C)C)cc3)nc3ccccc23)c(OC)c1 returned ALOX12 inh inconclusive, Sfp inh 17.8µM* and G9a inh 0.4%[0.501 µM].
For COCCNc1ncnc2ccc(-c3ccccc3C(F)(F)F)cc12 the results were ALOX12 inh 20µM*, Sfp inh 56.2µM* and G9a inh 3.4%[0.501 µM].
Cc1ccccc1Nc1nc(=O)c2cc([N+](=O)[O-])ccc2s1 was read as BAZ2B block 21.3%, HP1b binding inh 7.8%, ALOX12 inh -22.6%, Sfp inh inconclusive, JMJD2A Tudor inh -8.0% and G9a inh 35.5µM*.
`C=CCSc1nc2sc(C)c(C)c2c(=O)n1CC=C` gave BAZ2B block 96.6%, HP1b binding inh 186.5%, ALOX12 inh -26.4%, Sfp inh 50.1µM*, JMJD2A Tudor inh 57.6% and G9a inh 5.62µM*.
`C#CCN(CC(=O)NC(=O)NC)C1CCCCC1` gave ALOX12 inh -23.4%.
For CC(NC(=O)/C(C#N)=C/c1ccc([N+](=O)[O-])o1)c1ccccc1 (stereo not drawn) the results were BAZ2B block inconclusive, HP1b binding inh -16.3%, ALOX12 inh inconclusive, Sfp inh -18.3%, JMJD2A Tudor inh inconclusive and G9a inh 44.7µM*.
For CCc1cc(C(c2ccc(OC)c(OC)c2)N2CCN(CC)CC2)c(NC(=O)c2ccco2)s1 (stereo not drawn) the results were ALOX12 inh 15.8µM*.
For CCOc1ccccc1Nc1nnc(SCC(=O)Nc2cccc(S(=O)(=O)NC3=NCCCCC3)c2)s1 the results were BAZ2B block -8.8%, HP1b binding inh 22.0%, ALOX12 inh -13.4%, Sfp inh inconclusive, JMJD2A Tudor inh -7.5% and G9a inh 39.8µM*.
`COc1ccc(C2=C(C(C)=O)Sc3nnc(-c4ccc(OC)cc4)n3N2C(C)=O)cc1` gave ALOX12 inh -7.9%.
Screening COc1cccc(-c2sc3ccc(OC)cc3c2-c2ccc(OCCN3CCCC3)cc2)c1 returned HP1b binding inh inconclusive and JMJD2A Tudor inh 56.2µM*.
CCOc1ccc2nc(NC(=O)c3nn(C(C)C)c(=O)c4ccccc34)sc2c1 was read as ALOX12 inh -3.9%.
O=C(NCC(c1ccco1)N1CCCC1)c1ccccc1Sc1ccc(C(F)(F)F)cc1[N+](=O)[O-] (stereo not drawn) was read as BAZ2B block inconclusive, HP1b binding inh -28.7%, ALOX12 inh inconclusive, JMJD2A Tudor inh inconclusive and G9a inh 10µM*.
